Assay outcomes as filed in PubChem.
SW480 rereplic – A quantitative high throughput screen for small molecules that induce DNA re-replication in SW480 colon adenocarcinoma cells | SW480 DNA re-replication, Hoechst DNA content imaging, 48 h | Potency, µM (top dose mostly 46.1 µM), without a hit: top-dose re-replication activation, most hits filed as activators | 340,000 tested, 1.8% active | AID 624297, 2012; further: % of control where 0% means no effect; nearly all actives have a fitted effect of over 55% in size
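DNA re-replication was detected as more nuclei of elevated Hoechst intensity after 48 hr exposure to compound (23 nL pinned per well of 250 cells).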
a7 integrin act – qHTS for Activators of Integrin-Mediated Alleviation for Muscular Dystrophy | alpha7betagal myoblasts, beta-gal FDG fluorescence, 48 h | Potency, µM (series often up to 38.3 µM), inactives show at the top dose activation, usual class: activators | 350,000 tested, 0.064% active;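 further: 100% = response of the positive control SU9516; nearly all actives have a fitted effect of over 60% in size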
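alpha7betagal+/- myoblasts (passage 13, 250/well) treated 48 h at 37C with compounds at 1:260 dilution of DMSO stock. Lysed, then beta-galactosidase activity read as FDG fluorescence (ex 480/em 540) after 30 min, with pre-read for autofluorescence.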
MCF10A rereplic – A quantitative high throughput screen for small molecules that induce DNA re-replication in MCF 10a normal breast cells; MCF 10A DNA re-replication, Hoechst nuclear intensity, 48 h; Potency, µM (titrated, usually from 46.1 µM), for inactives: at the top dose activity, positive = re-replication, usual class: activators; 350,000 tested, 2.9% active; AID 624296, 2012; further: % of control where 0% means no effect; nearly all actives have a fitted effect of over 50% in size
Mito fusion act – qHTS Assay for Small Molecule Inhibitors of Mitochondrial Division or Activators of Mitochondrial Fusion. S. cerevisiae fusion-defective mutant growth rescue, CellTiterGlo 48 h. Potency, µM (series often up to 46.1 µM), inactives show top-dose growth rescue (activation), hits mostly activators. 320,000 tested, 0.23% active; further: % of control where 0% means no effect; nearly all actives have a fitted effect of over 45% in size
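Compounds are tested for their ability to restore growth of mitochondrial fusion-defective yeast strains at non-permissive 37C in YPEG medium over 48 hours. Viability is quantified by luciferase luminescence.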
AT treatment – qHTS Assay for Identifying a Potential Treatment of Ataxia-Telangiectasia. F2112 A-T fibroblasts, KAP-1 phosphorylation AlphaLISA; neocarzinostatin DNA damage 30 min before lysis. Potency, µM (highest dose often 57.5 µM), inactives show at the top dose activation, most hits filed as activators. 320,000 tested, 0.19% active; further: % of control where 0% means no effect; nearly all actives have a fitted effect of over 45% in size
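hTERT-immortalized A-T patient fibroblasts (F2112), 500 cells/well in OPTI-MEM, 1% FBS, got compounds for 60 min, then NCS for 30 min at 37C. Lysates were then assayed for phospho-KAP-1 by AlphaLISA (anti-pKAP1 donor, anti-KAP1 acceptor beads), 6 hr at 25C.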
An asterisk follows results filed as active; ? = inconclusive; · = not tested or not shown; [ ] = remark or other dose. This is a sample that favours compounds with a hit; in the whole collection about 4.2% have one here. The call rests on the fitted dose curve; in most records, active means well fitted activation curve with a large enough effect; inconclusive means small, poorly fitted or top-dose-only effect; inactive means no such curve, though single readings can be large or run the other way. Potency means the concentration at half of the fitted maximal effect.

SMILES | SW480 rereplic | a7 integrin act | MCF10A rereplic | Mito fusion act | AT treatment
C/C(=C\c1cc2ccccc2o1)C1Nc2cccc3cccc(c23)N1 | -8.9% | · | ? | -5.0% | -2.4%
Cc1cc2oc3cc(NCCC4CCCN4C)ccc3c(=O)c2cc1C (stereo not given) | ? | -41.9% | 16.4µM* | · | ·
O=C(OCCc1ccccn1)c1cccc([N+](=O)[O-])c1 | -10.0% | 10.6% | -2.2% | · | ·
CC(=O)N1CCN(S(=O)(=O)c2cccc(C(=O)OCC(=O)N(Cc3ccccc3)C(C)(C)C)c2)CC1 | -9.4% | -24.6% | 7.31µM* | · | 1.1%
CCn1c(SCc2c(Cl)cccc2Cl)nc2nc3c(cc2c1=O)CCCC3 | ? | -20.9% | 23.1µM* | · | ·
COc1ccc(CNc2nc(NCc3ccc(OC)cc3)c3[nH]cnc3n2)cc1 | 5.1% | -20.5% | 11.6µM* | -4.8% | 4.5%
CCc1ccc(N=C2NC(=O)/C(=C/c3cc(Br)c(OCC(=O)O)c(OC)c3)S2)cc1 | -61.0%[1.84 µM] | 48.8% | ? | -4.5% | -1.8%
O=C(NCC1CCCO1)C(Cc1ccccc1)N1C(=O)C2C3C=CC(C4CC34)C2C1=O (stereo not given) | ? | -9.8% | 14.6µM* | -0.8% | -1.6%
Cc1ccccc1-c1cc(=O)c2c(O)cccc2o1 | -9.3% | 12.1% | -10.3% | -13.7% | 39.8µM*
Cc1nc(C(C)N(C)Cc2nc(-c3ccc4c(c3)OCO4)no2)c(C)s1 (stereo not given) | 3.66µM* | -1.6% | ? | -0.9% | 2.1%
Cc1nnc(SC(C)C(=O)N(C)C2CCCCC2)n1N (stereo not given) | -8.9% | 6.8% | 0.1% | -0.4% | 16.4%
Cc1ccc(Cl)cc1N(CC(=O)NC1CCCC1)C(=O)c1csnn1 | -4.4% | -31.4% | 0.3% | 5.3% | 3.2%
O=c1c2ccccc2[nH]c2ccccc12 | 18.4µM* | 15.2% | 121.5% | ? | ?
COC(=O)Cn1c(=O)c2c(n(Cc3ccccc3)c1=O)N/C(=C/c1ccc(OC)cc1)C2=O | 20.6µM* | -1.8% | 18.4µM* | 2.9% | 0.0%
O=C(NNS(=O)(=O)c1ccccc1[N+](=O)[O-])c1cccc(Cl)c1 | 0.517µM* | -26.4% | 0.8% | -6.2% | -0.3%
Cc1cc(C)c2ccc(N)nc2c1O | ? | -32.1% | ? | 13.9% | 8.3%
CCC(C)C(NC(=O)C1CCC(C)CC1)C(=O)NCc1cccnc1 (stereo not given) | -10.2% | 10.6% | 17.8% | -0.5% | -0.5%
CC(C)(C)OC(=O)NCc1ccc(NC(=O)c2nc[nH]c2C(=O)NCCNC(=O)c2[nH]cnc2C(=O)Nc2ccc(CNC(=O)OC(C)(C)C)cc2)cc1 | ? | -1.7% | 23.1µM* | · | 12.4%
Cc1ccc2nc(N3C(=O)C(O)=C(C(=O)c4ccc(C)o4)C3c3ccco3)sc2c1 (stereo not given) | 9.7% | -14.6% | 18.4µM* | 8.3% | -7.1%
CN(C(=O)c1cc(C(=O)N(C)c2ccccc2)cc([N+](=O)[O-])c1)c1ccccc1 | -4.2% | -11.1% | 11.7% | 1.3% | 39.8µM*
CC(=O)/C(N=Nc1ccc(SC(F)F)cc1)=C(\C)O | 8.2µM* | ? | ? | -1.6% | -2.5%
CCOc1ccccc1NC(=O)COC(=O)C1COc2ccccc2O1 (stereo not given) | · | -3.2% | · | · | ·
Cc1ccc(NC(=S)NCCN2CCOCC2)cc1F | -1.7% | -8.7% | 1.4% | -1.6% | 4.5%
Clc1cc(Cl)c(Cl)cc1Cl | 1.8% | · | 1.5% | 3.8% | 4.1%
CC(NC(=O)C12CC3CC(CC(C3)C1)C2)C(=O)NN=Cc1ccc([N+](=O)[O-])o1 (stereo not given) | ? | -58.0% | ? | · | 44.4%
SMILES | SW480 rereplic | a7 integrin act | MCF10A rereplic | Mito fusion act | AT treatment
O=c1oc2ccccc2c2c1C1O[C@](c3ccsc3)(Cc3c1ccc1ccccc31)O2 | · | · | · | 12.0%[9.22 µM] | -9.5%[11.5 µM]
CC(c1ccon1)N(C)C(=O)CCc1nnc(C2(c3ccc(Cl)cc3)CCC2)o1 (stereo not given) | 3.7% | 0.5% | 0.581µM* | 1.3% | 5.1%
Cn1c(C(=O)OC(C(=O)NC2CCCC2)c2cccnc2)cc2sccc21 (stereo not given) | ? | 8.6% | 10.3µM* | 13.5% | -2.9%
C=CCN(c1ccccc1)S(=O)(=O)c1cccc(C(=O)N2CCCC2)c1 | -7.9% | 14.5% | 9.0% | 3.3% | -6.0%
CC(Oc1ccc2ccc(=O)oc2c1)C(=O)N1CCOCC1 (stereo not given) | -95.6% | 26.6% | -13.5% | -0.9% | 3.5%
Cc1ccc(Oc2ccc(S(=O)(=O)NCC(C)(C)N3CCOCC3)cc2)cc1 | -10.6% | ? | 20.6µM* | -2.3% | 8.1%
